A selection: hits, their analogues and other compounds. The true share with any hit is near 8.9%.
MCF10A rerep: inducers of DNA re-replication in MCF 10A breast cells; Potency, µM (highest dose often 46.1 µM), for inactives: at the top dose activity, positive = re-replication, hits mostly activators; MCF 10A DNA re-replication, Hoechst nuclear intensity, 48 h; 2.9% of 350,000 active; AID 624296; also: potency is read from the fitted curve at half-maximal effect; % of control where 0% means no effect; nearly all actives have a fitted effect of over 50% in size
KB-3-1 cytotox: kills parental KB-3-1 adenocarcinoma cells. KB-3-1 viability, CellTiter-Glo ATP luminescence, 72 h. 1.4% of 400,000 active. Potency, µM (titrated, usually from 46.1 µM), actives largely listed as cytotoxic. AID 1347075; also: potency is read from the fitted curve at half-maximal effect; % is scaled to controls: 0 for no effect and ±100 for the full control effect; nearly all actives have a fitted effect of over 60% in size
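Viability of parental KB-3-1 cells, measured by CellTiter-Glo luminescence, followed a 72 h incubation at 37 °C with pinned compounds in phenol-red-free DMEM containing 10% FBS.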
KB-V1 MDR tox: KB-V1 MDR subline cytotoxicity; KB-V1 MDR cells viability, CellTiter-Glo, 72 h; AID 1347076; 3.4% of 400,000 active; Potency, µM (highest dose often 46.1 µM), usual class: cytotoxic; also: potency is read from the fitted curve at half-maximal effect; % is scaled to controls: 0 for no effect and ±100 for the full control effect; nearly all actives have a fitted effect of over 60% in size
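Cytotoxicity toward P-gp-expressing KB-V1 cells was determined as loss of CellTiter-Glo luminescence after 72 h at 37 degrees C. Compounds were tested in quantitative HTS format across a concentration range, with curves fitted to normalized data.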
D3 ag: D3 dopamine receptor (human) agonism. P35462. D3R DiscoveRx beta-arrestin cells, luminescence, 90 min. max activation, %. 0.58% of 410,000 active; in the data active = max activation above about 30%; also: 0% is about no effect
Target sequence (P35462 whole entry, looked up): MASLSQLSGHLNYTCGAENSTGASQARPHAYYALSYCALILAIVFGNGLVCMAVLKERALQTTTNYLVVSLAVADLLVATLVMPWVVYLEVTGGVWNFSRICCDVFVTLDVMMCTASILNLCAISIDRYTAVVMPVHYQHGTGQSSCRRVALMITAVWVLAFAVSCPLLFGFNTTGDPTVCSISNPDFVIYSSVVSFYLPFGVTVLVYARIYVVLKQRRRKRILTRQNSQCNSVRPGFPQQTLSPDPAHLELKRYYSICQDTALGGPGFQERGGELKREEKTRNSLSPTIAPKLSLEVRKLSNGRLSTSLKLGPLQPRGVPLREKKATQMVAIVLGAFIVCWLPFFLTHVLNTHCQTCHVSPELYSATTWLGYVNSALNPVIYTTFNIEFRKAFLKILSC
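Agonist-mode cell screen: cells plated at 1500/well and incubated overnight at 37 °C, then exposed to library compounds for 90 min at 37 °C. Detection reagent was added for 30–60 min at room temperature, and luminescence was read.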
DRD3 antagonist: blocks the human D3 dopamine receptor; D3R cells, DiscoveRx beta-arrestin luminescence, antagonist mode; stronger effect = lower value; 2.5% of 360,000 active; max response, negative = inhibition, %; P35462; in the data active = max response below about -50%; inconclusive = no clear call, values can overlap the other calls; also: % is scaled to controls: 0 for no effect and ±100 for the full control effect
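Cells expressing the human receptor were seeded at 1500 cells/well, incubated overnight at 37 degrees C in 5% CO2, then exposed to library compounds with dopamine controls for 90 minutes at 37 degrees C before luminescent detection.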
SW480 rerep: inducers of DNA re-replication in SW480 colon cancer cells; SW480 DNA re-replication, Hoechst DNA content imaging, 48 h; Potency, µM (titrated, usually from 46.1 µM), inactives show at the highest dose re-replication activation, usual class: activators; 1.8% of 340,000 active; AID 624297; also: potency is read from the fitted curve at half-maximal effect; % of control where 0% means no effect; nearly all actives have a fitted effect of over 55% in size
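Image-based DNA-content assay: after two days of treatment, nuclei were labelled with the DNA dye Hoechst and imaged, and hits were compounds raising the count of nuclei showing high fluorescence intensity.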
* = called active by the depositor; i = inactive; ? = inconclusive; / = not tested or not shown. Unless noted, calls follow the shape of the dose curve; as a rule, active = well fitted curve in the direction sought with a large enough effect; inconclusive = small, poorly fitted or top-dose-only effect, or another doubt; inactive = no such curve, though single readings can be large; an effect the other way counts as inactive or inconclusive.

SMILES	MCF10A rerep	KB-3-1 cytotox	KB-V1 MDR tox	D3 ag	DRD3 antagonist	SW480 rerep
COc1cccc(N2CCN(CC(=O)Nc3ccccc3C(=O)NCCc3ccccc3)CC2)c1	1%	?	i	34*	27	-15%
CN(Cc1ccc(Cl)cc1)C(=O)CCl	?	16µM*	?	-14	-17	?
O=S(=O)(NC(=NCc1ccccc1)c1ccc(F)cc1)c1ccc(Cl)cc1	0.73µM*	i	?	5	1	-59%
CCCC(c1nnnn1C1CCCC1)N1CCN(C(=O)c2ccco2)CC1 (stereo not drawn)	3%	i	?	0	29	2%
CCCCn1c(SCC(=O)N2CCN(c3ccccc3)CC2)nc2ccsc2c1=O	?	i	8.2µM*	35*	0	16%
O=C(CN1CCN(c2ccc(F)cc2)CC1)N1CCC(Cc2ccccc2)CC1	8.2µM*	i	?	-20	-28	8.2µM*
CN1CCN(CC(=O)N2c3ccccc3C(C)(c3ccc(Cl)cc3)CC2(C)C)CC1 (stereo not drawn)	2%	?	i	-22	-26	?
CC(C)C[C@H]1CNC(=O)C(=O)N1C[C@H](C)NC(=O)Cc1ccccc1	-12%	i	i	-29	-52*	-5%
O=C1CC(c2ccccc2)CC(=O)C1Sc1ccc(Cl)cc1 (stereo not drawn)	-4%	i	i	-14	-53*	-10%
Cc1cc(C)nc(S/C=C/C(=O)c2ccccc2F)n1	2.6µM*	i	?	-17	-85*	-4%
O=C(NCCNCc1ccc(F)cc1)c1ccco1	2%	i	i	-6	-66*	-2%
Cc1cc(OCCCSc2nc(-c3ccc(C(C)(C)C)cc3)nc3cc(=O)[nH]n23)ccc1Cl	/	/	/	20	/	/
Cc1ccccc1Cn1c(SCc2ccc(C(=O)NC3CCCCC3)cc2)nc2ccncc21	/	i	i	-8	/	/
O=C(N/N=C/c1ccc2c(c1)OCO2)c1cc(-c2ccncc2)nc2ccccc12	5.8µM*	5.8µM*	i	-2	-8	16µM*
Cc1cn2c(=O)cc(COC(=O)COc3ccc(F)cc3)nc2s1	/	i	i	2	/	/
CCOc1ccc(NC(=O)CSc2ccc(-c3sc(-c4ccccc4)nc3C)nn2)cc1	/	i	i	9	/	/
C#CCN1C(=O)C(O)(CC(=O)c2ccc(OC)c(OC)c2)c2cc(Br)ccc21 (stereo not drawn)	/	/	/	7	/	/
O=C(c1cn(-c2ccccc2)nc1-c1ccc(Br)cc1)N1CCOCC1	5%	i	?	-2	-9	23µM*
COCCNC(=O)Cn1cc(S(=O)(=O)N2CCN(c3ccccc3F)CC2)c2ccccc2c1=O	-13%	i	i	8	-6	-14%
CCC(C)(C)c1ccc(OCCCC[n+]2ccccc2)c(C(C)(C)CC)c1	?	9.2µM*	?	-4	-5	?
COc1cccc(CN(C(=O)Cc2c[nH]c3ccccc23)C(C(=O)NC2CCCCC2)c2ccc(C)o2)c1 (stereo not drawn)	6%	?	21µM*	-4	23	?
O=C(NCc1ccc(F)cc1)c1cc(C2CCCN(C(=O)c3cccs3)C2)on1 (stereo not drawn)	/	i	i	-1	-1	/
C=CCC[C@@H](CCCCC)OC(=O)/C=C/[C@H](O)[C@@H](O)C[C@@H](O)CC=C	/	i	?	6	54	/
O=C1OC(C(=O)O)Cc2ccccc21 (stereo not drawn)	18µM*	i	i	-1	-6	?
O=C(/C=C/c1ccccc1F)c1cccc([N+](=O)[O-])c1	21µM*	i	i	1	-20	86%
SMILES	MCF10A rerep	KB-3-1 cytotox	KB-V1 MDR tox	D3 ag	DRD3 antagonist	SW480 rerep
Fc1cc2[nH]c(=S)[nH]c2c(Br)c1N1CCSCC1	9%	2.1µM*	?	-20	-19	12%
Cc1cc(Nc2ccccc2O)nc(C)n1	/	i	?	1	/	/
Cc1ccc(NC(=S)N(C)Cc2cn(C)c3ccccc23)cc1	?	i	21µM*	0	?	-2%
CCCc1nc2ccccc2n1CCOc1ccccc1	?	i	i	-5	-62*	4%
COc1ccc(C[C@H]2CN3C(=NC[C@H]3Cc3ccccc3)N2CCNC(=O)c2ccc(C)c(Br)c2)cc1	2%	?	?	-34	-3	-2%
Cc1ccc(NC(=O)Cn2c(=O)n(Cc3ccc4c(c3)OCO4)c(=O)c3ccc(C(=O)NC4CCCCC4)cc32)cc1	/	i	i	3	/	/
Cc1ccc(O)c(NC(=O)COCc2cc(-c3ccco3)on2)c1	/	i	i	-1	/	/
COc1cc2c(cc1CNC[C@H]1O[C@@H](n3cnc4c(N)ncnc43)[C@H](O)[C@@H]1O)OCO2	-3%	i	i	39*	7	-2%
CCc1cc(C(=O)N(C)CC(=O)Nc2c(Cl)cccc2Cl)sc1C	19%	i	18µM*	3	-17	3%
COCCN(C(=O)CSc1nnc(-c2ccccc2F)o1)c1c(N)n(Cc2ccccc2)c(=O)[nH]c1=O	/	i	i	-2	10	/
CCCCn1c(N)c(S(=O)(=O)c2ccc(C)cc2)c2nc3ccccc3nc21	3.7µM*	?	?	32*	11	0.65µM*
Cc1ccc(S(=O)(=O)Nc2ccc(C(=O)Nc3ccncc3)cc2)cc1	15%	i	i	7	1	3.3µM*
CC(C)(C)c1ccc(C(=O)Nc2sc3c(c2C(=O)O)CCC3)cc1	21µM*	3.3µM*	?	-4	5	-4%
O=C(NCC1COc2ccccc2O1)c1ccc(NC(=O)C(c2ccccc2)c2ccccc2)cc1 (stereo not drawn)	?	i	i	-1	-3	23µM*
CC1Nc2ncnc(N3CCN(c4ccccc4)CC3)c2N(Cc2ccccc2)C1=O (stereo not drawn)	11%	i	i	-69	-110*	-2%
Cc1cccc(OC(=O)CSc2nnc(-c3cccs3)o2)c1C	/	i	i	8	/	/

Screens from PubChem BioAssay.
